Source: PubChem BioAssay
The source made the active and inactive calls.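 Rule for the calls: active = mean duplicate potentiation above the buffer control mean plus 5 SD of buffer wells; inactive = the rest.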

Target: Potassium voltage-gated channel subfamily KQT member 2 (Rattus norvegicus) (UniProt O88943)
Assay: rat KCNQ2 channel potentiation, selectivity assay for KCNQ1 potentiator project, KCNQ2-CHO-K1 cells (AID 493009);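 note: assay conditions were tuned for KCNQ1 rather than KCNQ2 modulators; signal is max minus min fluorescence divided by baseline after thallium stimulus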
Conditions: FluxOR thallium flux fluorescence, at 10 µM; stronger effect = higher value, scaled: buffer 0, activator control 100

Chain of Potassium voltage-gated channel subfamily KQT member 2 (Rattus norvegicus) (O88943 whole entry, looked up): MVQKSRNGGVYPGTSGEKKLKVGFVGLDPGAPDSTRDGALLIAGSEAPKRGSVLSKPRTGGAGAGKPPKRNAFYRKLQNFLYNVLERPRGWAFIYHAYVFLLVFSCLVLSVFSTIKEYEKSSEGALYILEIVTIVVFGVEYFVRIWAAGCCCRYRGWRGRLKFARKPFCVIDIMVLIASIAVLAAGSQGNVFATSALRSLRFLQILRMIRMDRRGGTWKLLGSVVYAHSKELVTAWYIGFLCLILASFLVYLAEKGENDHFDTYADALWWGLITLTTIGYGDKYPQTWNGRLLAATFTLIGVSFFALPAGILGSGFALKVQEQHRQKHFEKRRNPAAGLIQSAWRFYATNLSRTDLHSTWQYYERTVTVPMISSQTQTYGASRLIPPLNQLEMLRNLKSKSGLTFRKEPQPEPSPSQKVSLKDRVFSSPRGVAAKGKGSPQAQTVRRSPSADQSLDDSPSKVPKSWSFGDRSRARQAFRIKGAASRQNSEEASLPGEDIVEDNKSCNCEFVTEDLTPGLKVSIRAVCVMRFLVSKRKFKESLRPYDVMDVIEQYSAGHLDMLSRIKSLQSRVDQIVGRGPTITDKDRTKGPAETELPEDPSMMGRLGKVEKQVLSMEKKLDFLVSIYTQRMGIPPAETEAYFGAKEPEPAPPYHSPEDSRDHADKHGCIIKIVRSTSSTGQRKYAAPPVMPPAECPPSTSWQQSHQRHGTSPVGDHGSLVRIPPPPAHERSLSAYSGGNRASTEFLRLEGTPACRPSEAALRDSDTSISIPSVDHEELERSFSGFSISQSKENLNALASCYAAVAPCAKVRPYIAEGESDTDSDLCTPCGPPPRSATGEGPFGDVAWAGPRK

| Compound | outcome | potentiation |
| --- | --- | --- |
| Cc1onc(-c2ccccc2)c1C(=O)NC(=S)NNC(=O)c1ccccc1O | inactive | – |
| CCOC(=O)CNC(=O)N1CCc2ccc(NC(=O)c3ccccc3Cl)cc2C1 | inactive | – |
| Cc1cccc(/N=C/c2sc3ccccc3c2O)n1 | inactive | – |
| N#CC(c1ccccc1)c1ccc2c(C(F)(F)F)cc(C(F)(F)F)nc2n1 (stereo not given) | inactive | – |
| CCc1ccc2oc(C(=O)NC3CCS(=O)(=O)C3)cc(=O)c2c1 (stereo not given) | inactive | – |
| Cc1ccccc1C(OCCN(C)C)C1CCCCC1 (stereo not given) | inactive | – |
| CC(OC(=O)CC1Sc2ccccc2NC1=O)C(=O)NC1CCCC1 (stereo not given) | inactive | – |
| O=C1c2ccccc2C2(c3cc(C(F)(F)F)cc(C(F)(F)F)c3)NCCN12 (stereo not given) | inactive | – |
| CCOC(=O)CSC(=S)NC(=O)c1ccc(OC)cc1 | – | 147% (active) |
| O=C(Nc1nnc(-c2ccco2)o1)c1ccc(Cl)cc1 | – | 148% (active) |
| Cc1cccc(-c2nnc(NC(=O)c3ccc(Cl)cc3)o2)c1 | – | 155% (active) |
| O=c1c2c(-c3ccco3)csc2nc(SCc2cn3cccnc3n2)n1-c1ccccc1 | inactive | – |
| Cc1nc(=S)c2c([nH]1)-c1ccccc1CC21CCCCC1 | – | 180% (active) |
| C=CCn1c(O)c(N=NC(=S)Nc2ccccc2F)c2cc(S(=O)(=O)N3CCOCC3)ccc21 | inactive | – |
| CCN(CC)CCn1c(=S)[nH]c2cc(C(=O)NCc3ccc(C)cc3)ccc2c1=O | inactive | – |
| CCOc1ccc2nc(/N=C/c3c(C)[nH]n(-c4ccccc4)c3=O)sc2c1 | – | 661% (active) |
| O=S(=O)(NCCOc1ccccc1)c1ccc2ccccc2c1 | inactive | – |
| CCOC(=O)c1ccc(N2C(=O)C3ON(c4ccccc4)C(c4ccco4)C3C2=O)cc1 (stereo not given) | inactive | – |
| COC(=O)c1sc(NC(=S)NC(=O)c2cccc(C)c2)nc1C | inactive | – |
| CC(=O)NC(C1C(=O)CC(C)(C)CC1=O)(C(F)(F)F)C(F)(F)F | inactive | – |

| Compound | outcome | potentiation |
| --- | --- | --- |
| CCOC(=O)c1oc2ccc(S(=O)(=O)n3nc(-c4ccc(OC)cc4)cc3N)cc2c1C | inactive | – |
| O=C(N/N=C/c1ccc([N+](=O)[O-])o1)c1sc2ccccc2c1Cl | inactive | – |
| CC(=O)/C(=N/Nc1ccc([N+](=O)[O-])cc1)N1CCCc2ccccc21 | inactive | – |
| S=C(NCCc1ccccc1)N/N=C/C1CCCCC1 | inactive | – |
| COC(=O)N/N=C/c1cc(C)n(-c2ccc(F)cc2)c1C | inactive | – |
| COCCCN1C(=O)C(=O)/C(=C(/O)c2ccc(C)cc2)C1c1ccccc1 (stereo not given) | inactive | – |
| O=C(COC(=O)c1ccccc1)Nc1ccccc1N1CCOCC1 | inactive | – |
| CCOC(=S)NC(=O)c1sc2ccccc2c1Cl | – | 404% (active) |
| COc1ccc(NC(=S)NCCC(c2ccccc2)c2ccccc2)c(OC)c1 | inactive | – |
| S=c1sc2c(Cl)ncnc2n1-c1ccccc1 | – | 364% (active) |
| CCOc1ccc2[nH]c(=O)c(CN(Cc3ccc(C)cc3)C(=O)N3CCCC3)cc2c1 | inactive | – |
| O=C(Cn1c(C(F)(F)F)nc2ccccc21)N=Nc1c(O)[nH]c2ccc(Br)cc12 | inactive | – |
| S=c1nc[nH]c2c1sc1nc(-c3ccccc3)c3c(c12)CCCC3 | – | 499% (active) |
| O=c1c2c3c(sc2[nH]c(=S)n1Cc1ccco1)CCC3 | – | 289% (active) |
| Cc1ccsc1/C=N\NC(=O)c1n[nH]c2c1CCC2 | inactive | – |
| Cc1cc(/C=N/n2cnnc2)c(C)n1-c1ccc(Cl)cc1Cl | inactive | – |
| O=C(NC(=S)Nc1ccccc1N1CCCC1)c1ccco1 | – | 174% (active) |
| CC(C)OC(=O)c1c(NS(=O)(=O)c2ccccc2)sc2c1CCCC2 | – | 338% (active) |
| Fc1ccc(-c2csc(NC(=S)Nc3ccccc3)n2)cc1 | – | 154% (active) |
| O=C(N/N=C/c1ccc2cccc(OCc3ccccc3)c2n1)c1ccc(Br)cc1 | inactive | – |
